KB-3-1 tox = KB-3-1 parental cell cytotoxicity | KB-3-1 viability, CellTiter-Glo ATP luminescence, 72 h | Potency, µM (top dose mostly 46.1 µM), most hits filed as cytotoxic | hit rate 1.4% among 400,000 | AID 1347075; further: nearly all actives have a fitted effect of over 60% in size
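Here the drug-naive KB-3-1 line serves as comparator for MDR sub-line selectivity; cells received compound titrations, 72 h at 37 °C, then CellTiter-Glo readout.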
HT1080-NT tox = kills 2HG-producing HT-1080-NT fibrosarcoma cells; Potency, µM (titrated, usually from 46.1 µM), most hits filed as cytotoxic; HT-1080-NT fibrosarcoma viability, CellTiter-Glo ATP luminescence, 48 h; hit rate 1.6% among 360,000;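 further: NT is the 2HG producing partner of a matched IDH1 knockdown line; nearly all actives have a fitted effect of over 55% in size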
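HT-1080-NT fibrosarcoma cells (2HG-overproducing), 750 cells/well in RPMI with 5% FBS, dosed after 2 h and incubated 48 h at 37C. CellTiter-Glo luminescence normalized to DMSO and no-cell wells; concentration-response curves fitted and classed.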
ATXN viability = reduces viability in counter-screen for ATXN expression inhibitors; hit rate 0.49% among 400,000; Potency, µM (titrated, usually from 56.7 µM), hits mostly cytotoxic; S2 cells (HEK-293 line with an ATXN2-luciferase reporter) viability, CellTiter-Fluor protease fluorescence, 24 h; AID 651635; further: nearly all actives have a fitted effect of over 40% in size
KB-V1 MDR tox = kills drug-selected multidrug resistant KB-V1 cells; KB-V1 MDR cells viability, CellTiter-Glo, 72 h; Potency, µM (doses to about 46.1 µM), actives largely listed as cytotoxic; hit rate 3.4% among 400,000; further: nearly all actives have a fitted effect of over 60% in size
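Luminescent ATP read-out (CellTiter-Glo, 10 min) measures survival of drug-selected KB-V1 MDR cells after 72 h, 37 degrees C compound exposure. Medium: phenol-red-free DMEM, 10% FBS. Values from fitted concentration-response curves.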
ATXN2 expr inh = reduces ATXN2 reporter expression in HEK-293 cells; hit rate 0.72% among 360,000; Potency, µM (series often up to 57 µM), usual class: inhibitors; AID 1745845; HEK-293 ATXN2-luciferase reporter, luminescence, 24 h; further: nearly all actives have a fitted effect of over 55% in size
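qHTS (up to 57 uM final) was run with 24 h compound exposure of reporter cells at 37 °C. Each well was multiplexed: SteadyGlo luminescence measured ATXN2-luciferase expression after a fluorogenic Gly-Phe-AFC viability readout (25 uM final).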
HT1080 IDH1KD tx = toxicity to HT-1080 IDH1 knockdown cells (counter line); AID 686971; HT-1080 IDH1 knockdown viability, ATP luminescence, 48 h; Potency, µM (top dose mostly 46.1 µM), actives largely listed as cytotoxic; hit rate 2% among 360,000
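In this qHTS, HT-1080 cells depleted of IDH1 are exposed for 48 h at 37 °C to compound titrations. Toxicity is scored from CellTiter-Glo luminescence, with DMSO as full viability and medium alone as none.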
Of the large screens only hits and unclear results are named; the others gave an inactive call. This is a sample that favours compounds with a hit; in the whole collection about 6.2% have one here. The call rests on the fitted dose curve; in most records, active means well fitted curve in the direction sought with a large enough effect; inconclusive means small, poorly fitted or top-dose-only effect, or another doubt; inactive means no such curve, though single readings can be large; an effect the other way counts as inactive or inconclusive.

CN(C)c1ccc(CNC(=O)C2Cc3c(-c4cccc(C(N)=O)c4)ccnc3O2)cc1 (stereo not given)	HT1080-NT tox inconclusive, HT1080 IDH1KD tx inconclusive
O=c1[nH]c(CN2CCN(c3ccccc3)CC2)nc2scc(-c3ccccc3)c12	KB-3-1 tox inconclusive, KB-V1 MDR tox 9.2µM
CC(=O)c1ccc(-c2cnc3c(NC=O)cc(-c4ccc(S(C)(=O)=O)cc4)cn23)cc1	HT1080-NT tox inconclusive, ATXN viability inconclusive, HT1080 IDH1KD tx 6.51µM
CN(C)CCCNC(=O)c1ccc(-c2nc(-c3ccc(Cl)cc3)cs2)cc1	KB-3-1 tox inconclusive, ATXN viability 20µM, KB-V1 MDR tox inconclusive, ATXN2 expr inh inconclusive, HT1080 IDH1KD tx inconclusive
CCc1ccc(NC(=O)Cn2c(=O)n(CCCCC(=O)NCCc3ccccc3)c(=O)c3ccccc32)cc1	KB-V1 MDR tox inconclusive (no result: HT1080-NT tox, HT1080 IDH1KD tx)
Clc1ccc(C[n+]2cc(-c3ccccc3)n3c2CCCCC3)c(Cl)c1	KB-3-1 tox 2.1µM, HT1080-NT tox 15µM, ATXN viability inconclusive, KB-V1 MDR tox inconclusive, ATXN2 expr inh inconclusive, HT1080 IDH1KD tx 16µM
Cc1ccccc1NC(=O)c1cccc(N2C(=O)C3C4CCC(C4)C3C2=O)c1 (stereo not given)	HT1080-NT tox inconclusive, KB-V1 MDR tox 23µM
Cc1cc(N/N=C/c2cccc(Cl)c2)nc(-n2nc(C)cc2C)n1	HT1080-NT tox inconclusive, ATXN viability inconclusive, KB-V1 MDR tox inconclusive, ATXN2 expr inh inconclusive, HT1080 IDH1KD tx inconclusive
CCOc1ccc2[nH]c3c(N4CCC5(CC4)OCCO5)ncnc3c2c1	KB-3-1 tox inconclusive, HT1080-NT tox inconclusive, KB-V1 MDR tox inconclusive, ATXN2 expr inh inconclusive, HT1080 IDH1KD tx 23.1µM
CCOc1cc(C(=O)Nc2cnccn2)cc(OCC)c1OCC	HT1080-NT tox inconclusive, ATXN viability inconclusive, KB-V1 MDR tox inconclusive, HT1080 IDH1KD tx 10µM
Cc1ccc(NC(=O)CN2c3cccc4cccc(c34)S2(=O)=O)cc1	KB-V1 MDR tox 23.1µM
COc1ccc(-n2c(C)nn(C)c2=O)cc1	none
COc1ccc(CCNCc2ccc(OCc3ccccc3)cc2)cc1	HT1080-NT tox inconclusive, HT1080 IDH1KD tx 18.4µM
CCCc1ncc(C(=O)O)s1	none (no result: KB-3-1 tox, HT1080-NT tox, KB-V1 MDR tox, HT1080 IDH1KD tx)
N/C(Cc1ccc([N+](=O)[O-])cc1)=N\OC(=O)c1ccc2ccccc2c1	HT1080-NT tox 18µM, HT1080 IDH1KD tx inconclusive
Cc1ccc(-n2ncc(C(=O)NCC3CCN(C4CCCC4)C3)c2C2CCN(C(=O)OC(C)(C)C)CC2)cc1 (stereo not given)	KB-3-1 tox inconclusive, HT1080-NT tox 23µM, ATXN2 expr inh inconclusive, HT1080 IDH1KD tx inconclusive
Oc1ccc(/C=N/Nc2cc(N3CCCC3)nc(N3CCCC3)n2)cc1	HT1080-NT tox inconclusive
CC(=O)c1cccc(N2C(=O)C3C4CCC(C4=C(C)C)C3C2=O)c1 (stereo not given)	KB-V1 MDR tox 18µM
Cc1cc(C)n(-c2nc3cc(Cl)ccc3nc2N2CCN(c3cccc(C)c3C)CC2)n1	none (no result: HT1080-NT tox, HT1080 IDH1KD tx)
COc1cc(OC)c(/C=C/c2cc[n+](C)c3ccccc23)c(OC)c1	KB-3-1 tox inconclusive (no result: HT1080-NT tox, ATXN viability, ATXN2 expr inh, HT1080 IDH1KD tx)
Cn1cc([N+](=O)[O-])c(C(=O)Nc2ccc(Br)cn2)n1	KB-3-1 tox inconclusive, HT1080-NT tox 11.2µM, KB-V1 MDR tox inconclusive, HT1080 IDH1KD tx 7.08µM
CN1CCN(S(=O)(=O)c2ccc(-c3ccccc3)cc2)CC1	none
CC(SC(C)C(=O)NN=Cc1cccc(F)c1)C(=O)NN=Cc1cccc(F)c1 (stereo not given)	none
CCCNC(=O)CSc1nc2nc(C)c(Cc3ccccc3Cl)c(C)n2n1	none (no result: HT1080-NT tox, HT1080 IDH1KD tx)
Cc1ccc(O)c(CN(C)Cc2cc(C)ccc2O)c1	KB-3-1 tox inconclusive, KB-V1 MDR tox 21µM
COC(=O)c1[nH]c2ccc(C)cc2c1NC(=O)CN1CCCC(C)(C)C1	KB-3-1 tox 20.6µM, ATXN viability inconclusive, KB-V1 MDR tox inconclusive
